Efflux pump mplx: inhibitors of Candida efflux pumps in yeast, primary screen, S. cerevisiae, Nile Red, multiplex. inhibition, % at 10 µM. AID 485275, 2010. S. cerevisiae Candida pump triplex. 330,000 tested, 0.44% active;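 active = plate passing quality check with inhibition over a set limit, or well fluorescence over plate mean plus 4 SD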;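 note: Nile Red retained in pooled yeast measured as flow cytometry median fluorescence; higher means more Nile Red kept so more efflux inhibition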
ALR inh: inhibitors of human ALR sulfhydryl oxidase, primary screen, biochemical, H2O2 detection, HRP-luminol luminescence, single point; FAD-linked sulfhydryl oxidase ALR (Homo sapiens), P55789; purified ALR, DTT oxidation; inhibition, % (concentration not given with the values); 290,000 tested, 3.8% active; AID 485317, 2010;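 active = mean replicate inhibition above about 79%, with every replicate also reaching it, limit read from the data; inconclusive = only one of the two criteria met; inactive = mean below limit and not every replicate reaching it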
Target sequence (P55789 whole entry, looked up): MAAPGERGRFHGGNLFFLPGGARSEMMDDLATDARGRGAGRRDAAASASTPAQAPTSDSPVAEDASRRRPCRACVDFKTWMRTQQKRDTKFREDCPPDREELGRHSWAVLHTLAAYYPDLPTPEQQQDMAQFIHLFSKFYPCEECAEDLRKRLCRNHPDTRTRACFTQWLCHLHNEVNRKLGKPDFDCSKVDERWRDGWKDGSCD
GRK2 inh: compounds blocking aptamer binding on GRK2 – biochemical, human GRK2, bead flow cytometry, HTS, primary screen | Beta-adrenergic receptor kinase 1 (Homo sapiens), P25098 | FAM-aptamer displacement from GRK2 | inhibition of aptamer binding, % at 10 µM | 330,000 tested, 0.59% active;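 active = inhibition of aptamer binding above 40%, roughly 3 SD of noise, on plates passing a quality check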;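 note: median bead fluorescence of bound FAM aptamer so fluorescent compounds give negative values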
Rtt109 Vps75: inhibitors of C. albicans Rtt109/Vps75 HAT, primary screen, biochemical, ThioGlo CoA-SH fluorescence, plate reader. 330,000 tested, 0.16% active. Histone acetyltransferase RTT109 (Candida albicans (strain SC5314 / ATCC MYA-2876)), …. AID 540336, 2011. inhibition, % at 34.9 µM. purified Rtt109/Vps75, 4 h;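 active = inhibition of at least 50% in every replicate; inconclusive = best replicate reaches 50% inhibition but some replicates fall short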
HDAC3 inh: HDAC3 deacetylase inhibitors, primary screen, biochemical, fluorescence, cell-free homogeneous; recombinant HDAC3, fluorogenic peptide/trypsin coupled; Histone deacetylase 3 (Homo sapiens), O15379; inhibition, % at 8.3 µM; 320,000 tested, 0.15% active; in the data active = inhibition above about 26%, passing the limit was not always enough; inconclusive = no clear call, values can overlap the other calls
Rce1 inh: yeast Rce1p protease inhibitors, primary screen, biochemical, fluorescence, cell-free homogeneous | CAAX prenyl protease 2 (Saccharomyces cerevisiae (strain ATCC 204508 / S288c)), Q03530 | yeast membranes, quenched prenylated peptide cleavage fluorescence | calls only | 290,000 tested, 0.27% active | AID 2563, 2010;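 active = fall in fluorescence gain of 50% or more versus controls, with final raw signal at or below 3038400; inconclusive = same 50% fall but final raw signal above 3038400; inactive = fall in fluorescence gain under 50%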
Large screens that a line does not name were inactive. In the library only some 4.5% were active in any assay of this set; here they are far more common.

CN(C)c1ccc(/C=N/NC(=O)c2cccc(N3CCCC3=O)c2)cc1	ALR inh 87.5 (no result: HDAC3 inh)
CN(c1ccccc1)S(=O)(=O)c1cccc(C(=O)Nc2nn[nH]n2)c1	none (no result: Rce1 inh)
Cc1ccc(S(=O)(=O)N2CCN(CC(=O)N/N=C\C(Cl)=C\c3ccccc3)CC2)cc1	none
Cc1c(C(=O)Nc2c(F)cccc2F)sc2ncn(CC(=O)N3CCCCC3)c(=O)c12	none
COc1cccc(CNc2ccc3c(c2)ncn3C(C)C)c1OC	ALR inh 92, HDAC3 inh inconclusive
COc1cc(O)sc1C=Nc1ccc(Cl)cc1	ALR inh 95
CCOc1ccc(NC(=O)c2cccc(-n3cccc3)c2)cc1S(=O)(=O)N1CCOCC1	GRK2 inh 43.0 (no result: ALR inh, Rce1 inh)
CNc1nc(N)c(C(=O)C(C)(C)C)s1	ALR inh 99
Cc1ccc(S(=O)(=O)NNC(=O)c2ccncc2)cc1	none
Cc1ccc(CNC(=O)C2CCC(CNS(=O)(=O)c3cccs3)CC2)cc1 (stereo not drawn)	none (no result: Rce1 inh)
CC1CCN(c2ccc3c(c2)S(=O)(=O)c2cccc(C(=O)NC4CCCCC4)c2C3=O)CC1	none (no result: Rce1 inh)
N#Cc1ccc(N=c2ssnc2Cl)cc1	HDAC3 inh 37.7
CC(C)(C)S(=O)N1Cc2cn(Cc3ccccc3)c(=O)cc2[C@H]1CCO (stereo partly drawn)	none (no result: Efflux pump mplx, ALR inh, GRK2 inh, HDAC3 inh, Rce1 inh)
CCN(C[C@H]1N[C@@](CC)(C(=O)OC)[C@H]2C(=O)N(Cc3ccccc3)C(=O)[C@@H]12)C(=O)c1ccccc1	none (no result: ALR inh, HDAC3 inh, Rce1 inh)
CC(=O)Nc1ccc(C(=O)CSc2nnnn2C2CCCC2)cc1	none (no result: ALR inh, Rtt109 Vps75)
Cc1cc(N2CCOCC2)c2c(N)c(C)cc(C)c2n1	ALR inh 99.2 (no result: Rce1 inh)
CNC(=S)Nc1cc(OC)c(NC(=O)c2ccco2)cc1OC	none
CC(C)CN1CCC(=O)N(CCO)CC1	none
O=C(c1ccccc1F)n1c2c(c3ccccc31)CCCC2	none
O=C(NC1CCN(S(=O)(=O)c2ccccc2C(F)(F)F)CC1)c1ccco1	none
CCOc1ccc(NC(=O)CSc2nc(NS(=O)(=O)c3ccc(C)cc3)cc(=O)[nH]2)cc1	none (no result: Efflux pump mplx, ALR inh, GRK2 inh, HDAC3 inh)
CC(C)c1ccc(NC2CCCN(C(=O)CCN3CCCCC3=O)C2)cc1 (stereo not drawn)	ALR inh 97.5
COc1ccc(NC(=O)CC2C(=O)Nc3ccccc3N2CC(=O)N2CCCC2)cc1 (stereo not drawn)	ALR inh 98.0 (no result: Rce1 inh)
S=C(NCc1ccco1)N/N=C/c1ccc(Cl)cc1	none (no result: ALR inh)
COc1cccc(CNC(=O)c2ccc(C3SCCS3)cc2)c1	ALR inh 90.8
COc1ccccc1N1CCN(C(c2cccs2)C(C)NC(=O)C(=O)N2CCCCC2)CC1 (stereo not drawn)	none
CCCCSc1cc(C)nc(N)n1	none
CC(C)Cc1c(O)nc(SCC(=O)Nc2ccc3c(c2)CCC3)[nH]c1=O	ALR inh 98.7
CCc1ccc(NC(=O)CSc2ccc(-c3ccco3)nn2)cc1	ALR inh 98
CN(CC(=O)Nc1ccc(N2CCOCC2)cc1)C(=O)CCNC(=O)c1ccc(Br)cc1	ALR inh 96.4 (no result: HDAC3 inh)
Brc1ccc2nc(-c3c[nH]c4ccccc34)cn2c1	none (no result: ALR inh)
COc1ccc(N2CCN(C(c3cccs3)C(C)NC(=O)C(=O)N3CCCCC3)CC2)cc1 (stereo not drawn)	ALR inh 98
CC(C)c1ccc(NC2CCCN(C(=O)CN3CCCC3=O)C2)cc1 (stereo not drawn)	ALR inh 82.3
CCN(CC)c1ccc(Nc2nc(Cl)ncc2Br)cc1	ALR inh 99
Oc1ccc(C=Nc2ccc(N3CCOCC3)cc2)c(O)c1	ALR inh 98.6
COc1cccc(C2C3=C(CCCC3=O)Nc3[nH]n(-c4ccccc4)c(=O)c32)c1 (stereo not drawn)	ALR inh 78
Cc1ccc2c(c1)S(=O)(=O)N(C)C(c1ccccc1)=C2	none (no result: Efflux pump mplx, ALR inh, GRK2 inh, HDAC3 inh, Rce1 inh)

Source: PubChem (several laboratories)
